Hits are enriched below; roughly 12% of the tested compounds scored in any of these assays.
Sfp inh: blocks B. subtilis Sfp PPTase activity | Potency, µM, without a hit: largest response in the series, negative = inhibition, actives largely listed as inhibitors | Q9F4F7 | Biochemical Sfp PPTase activity, qHTS | actives 3.5% (n = 310,000);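 further: the enzyme is Sfp with the accession as filed and its product quenches rhodamine fluorescence; 0% = enzyme reaction without inhibitor and -100% = no enzyme wells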
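With Hepes-Na pH 7.6 buffer containing 10 mM MgCl2, Sfp (15 nM) modified BHQ-2-YbbR (12.5 uM) using rhodamine-CoA (5 uM). Two reads 30 minutes apart at 525/598 nm yielded each well's rate.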
JMJD2A Tudor: inhibitors of human JMJD2A Tudor domain; O75164; AlphaScreen JMJD2A-Tudor / H3K4me3 peptide binding; Potency, µM (top dose mostly 114 µM), without a hit: at the highest dose activity change, negative = inhibition, hits mostly inhibitors; actives 4.4% (n = 390,000); AID 504339; further: on the % scale 0 is the no-effect control and ±100 the full control effect; nearly all actives have a fitted effect of over 50% in size
BAZ2B block: BAZ2B (human) inhibition; AlphaScreen BAZ2B-H3K14Ac peptide displacement; Q9UIF8; actives 4.4% (n = 360,000); Potency, µM (highest dose often 114 µM), for inactives: at the highest dose activity change, negative = inhibition, usual class: inhibitors; further: on the % scale 0 is the no-effect control and ±100 the full control effect; nearly all actives have a fitted effect of over 60% in size
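Inhibition is scored as reduced AlphaScreen emission. The BAZ2B/b-H3(5-23)K14Ac complex (50 nM each) in PBS pH 7.4, 0.01% Tween-20 meets compound (up to 110 uM) for 30 min at RT before bead addition.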
TDP1 inh: inhibitors of human tyrosyl-DNA phosphodiesterase TDP1 | Q9NUW8 | recombinant TDP1, AlphaScreen DNA substrate cleavage | Potency, µM (doses to about 130 µM), for the others: at the highest dose activity change, negative = inhibition, usual class: inhibitors | actives 0.28% (n = 350,000) | AID 485290; further: on the % scale 0 is the no-effect control and ±100 the full control effect; nearly all actives have a fitted effect of over 40% in size
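E. coli-derived human Tdp1, 1 nM final. Cpd preinc 15 min RT; substrate 15 nM final, 5 min RT; AS bead mix 10 ug/ml final, 10 min RT. Signal loss = tyrosine-FITC cleavage. No-enzyme wells = max signal.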
HP1b chromo inh: blocks HP1-beta chromodomain binding to methylated histone tails. P83916. actives 0.56% (n = 390,000). AID 540317. AlphaScreen HP1-beta / biotin-H3K9me3 peptide binding. Potency, µM (doses to about 114 µM), for inactives: at the top dose activity change, negative = inhibition, usual class: inhibitors; further: nearly all actives have a fitted effect of over 70% in size
Target sequence (P83916 whole entry, looked up): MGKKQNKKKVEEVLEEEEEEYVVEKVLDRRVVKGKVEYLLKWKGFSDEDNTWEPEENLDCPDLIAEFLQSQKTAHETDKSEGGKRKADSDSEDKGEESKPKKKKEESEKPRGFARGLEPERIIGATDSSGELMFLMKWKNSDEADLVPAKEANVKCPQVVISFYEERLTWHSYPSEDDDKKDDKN
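Compound inhibition of the preformed complex between 50 nM HP1-beta and 50 nM biotinylated H3K9me3 peptide was read by AlphaScreen. Buffer was PBS pH 7.4 with 0.01% Tween-20. Incubations ran 30 min at room temperature, with 10 ug/mL donor/acceptor beads.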
G9a block: blocks human histone lysine methyltransferase G9a; G9a H3K9 monomethylation, AlphaScreen, 2 h; actives 8.8% (n = 350,000); Potency, µM (highest dose often 102 µM), for inactives: top-dose activity, negative = inhibition, hits mostly inhibitors; Q96KQ7; further: on the % scale 0 is the no-effect control and ±100 the full control effect; nearly all actives have a fitted effect of over 75% in size
Target sequence (Q96KQ7 913-1193 limits assumed): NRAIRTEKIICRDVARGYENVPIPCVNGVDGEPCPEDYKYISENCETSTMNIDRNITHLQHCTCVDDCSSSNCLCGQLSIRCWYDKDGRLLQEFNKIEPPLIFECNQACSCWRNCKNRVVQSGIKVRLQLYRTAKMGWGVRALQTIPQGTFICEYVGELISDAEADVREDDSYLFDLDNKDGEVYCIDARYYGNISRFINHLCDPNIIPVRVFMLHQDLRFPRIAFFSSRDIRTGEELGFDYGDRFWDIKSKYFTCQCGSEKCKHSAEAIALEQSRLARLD
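G9a (20 nM) was preincubated 15 min with compound, then reacted 2 h at room temperature with 500 nM biotin-H3K9 peptide and 20 µM SAM. Monomethyl-H3K9 detected by AlphaScreen using anti-H3K9me1 antibody.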
* = called active by the depositor; ? = inconclusive; · = not tested or not shown; [ ] = dose if it differs, or a comment. The call rests on the fitted dose curve; in most records, active means well fitted curve in the direction sought with a large enough effect; inconclusive means small, poorly fitted or top-dose-only effect, or another doubt; inactive means no such curve, though single readings can be large; an effect the other way counts as inactive or inconclusive. Potency means the concentration at half of the fitted maximal effect.

SMILES	Sfp inh	JMJD2A Tudor	BAZ2B block	TDP1 inh	HP1b chromo inh	G9a block
CCOc1cc(N2CCOCC2)c(OCC)cc1NC(=O)COC(=O)c1ccc(OC)c([N+](=O)[O-])c1	·	-10%	·	·	41%	·
Cc1cc(=O)[nH]c(N=N/C(=N/Nc2ccc(O)cc2)c2ccccc2)n1	10%	56µM*	10µM*	?	?	0.56µM*
COc1ccccc1N1CCN(/N=C/c2ccc(O)c(O)c2)CC1	22µM*	22µM*	50µM*	0%	28µM*	-120%[12.7 µM]
O=C(CN1CCOCC1)Nc1cccc(C(=O)Nc2cccc(C(F)(F)F)c2)c1	1%	-4%	13%	1%	44%	-24%
Cc1cc(OCC(=O)NCc2ccncc2)ccc1Cl	20%	18%	-6%	4%	41%	5%
CCOC(CNC(=O)c1ccc2c(c1)ncn2-c1ccccc1OC)OCC	12%	-5%	-3%	·	72%	15%
CN(C)CCCN(C(=O)c1cc2ccccc2oc1=O)c1nc2ccc(F)cc2s1	-5%	-15%	-32%	-3%	15%	?
O=C(/C=C/c1ccco1)NC(=S)Nc1ccccc1O	-54%	-8%[11.4 µM]	40µM*	1%	?	32µM*
Cc1ccccc1-c1cc(C(=O)NCc2ccc3c(c2)OCO3)nn1CC1CC(c2cccc([N+](=O)[O-])c2)=NO1 (centres undefined)	·	-27%	·	4%	-7%	·
CC(C)(C)C1CCc2onc(C(=O)Nc3sc4c(c3C#N)CCCC4)c2C1 (centres undefined)	·	-26%	-18%	-3%	-18%	2.8µM*
COc1ccc(OC)c(C(=O)NC2CC(C)(C)Cc3c2cnn3-c2ccccc2)c1 (centres undefined)	-12%	-32%	71µM*	2%	23%	-6%
COc1ccc(COC(=O)c2ccc(S(=O)(=O)N3CCC(C)CC3)cc2)cc1	-1%	14%	-5%	0%	23%[57 µM]	-11%[0.501 µM]
CCOC(=O)C1=C(C)OC(N)=C(C#N)C1c1cc2c(cc1[N+](=O)[O-])OCO2 (centres undefined)	1%	?	?	7%	-14%	50µM*
COCCN1C(=O)C(=O)/C(=C(/O)c2ccc(S(=O)(=O)N3CCCCC3)cc2)C1c1ccc(O)c(OC)c1 (centres undefined)	0%	89µM*	-11%[57.1 µM]	2%	48%	71µM*
CCc1ccc2[nH]c(=O)c(C(c3nnnn3CC3CCCO3)N3CCCc4ccccc43)cc2c1 (centres undefined)	8.9µM*	?	50µM*	10%	-16%	?
Cc1ccc(-c2ccc(CCC(=O)O)n2C(C)C)cc1	17%	-30%	?	4%	-3%	79µM*
O=C(Nc1cc(-c2nc3cc(Cl)ccc3o2)ccc1Cl)c1cccc2ccccc12	·	4%	-12%	5%	47%	5%[59 µM]
O=C(O)c1c(Cl)c(Cl)c(Cl)c(Cl)c1-c1c2cc(I)c(=O)c(I)c-2oc2c(I)c(O)c(I)cc12	14µM*	·	·	29%	·	1.8µM*
O=S(=O)(c1cccc(C(F)(F)F)c1)N1CCN(c2nc(-c3cccs3)nc3cc(Cl)ccc23)CC1	·	-21%	·	0%	38%	·
CC1=C/C(=N\OS(=O)(=O)c2ccccc2)C(C(C)C)=CC1=O	-28%	?	35µM*	12%	?	8.9µM*
COc1cc2nc(SCC(=O)Nc3c(C)cc(C)cc3C)n3nc(CCn4c(C)nc5ccccc54)nc3c2cc1OC	·	-19%	·	5%	11%	0%[59 µM]
O=C(CCn1c(=O)c2cccn2c2ccc(F)cc21)NCc1ccccc1F	·	-3%	-3%	-6%	35%	5%[59 µM]
CCOc1ccc(NC(=S)NNC(=O)c2cc(Br)ccc2Cl)cc1	-11%	-29%	-19%	11%	-16%	45µM*
CN(C)C=Nc1nc2ccccc2nc1N1CCCC1	-28%	12%	0%	3%	88%	45µM*
Cc1ccc(S(=O)(=O)c2nc(C)oc2NCc2ccccc2)cc1	?	·	3%	6%	·	8.9µM*
SMILES	Sfp inh	JMJD2A Tudor	BAZ2B block	TDP1 inh	HP1b chromo inh	G9a block
CCC1(c2ccc(Cl)cc2)NC(=S)N(c2ccccc2)N1 (centres undefined)	56µM*	-30%	-38%	3%	23%	13µM*
O=C(NNC(=O)c1ccc(F)cc1)C(=O)N1CCCCC1	6%	25µM*	8%	-4%	10%	?
O=C1C=C(Nc2ccc(Cl)cc2Cl)CC(c2ccco2)C1 (centres undefined)	-25%	-7%	-13%	-3%	15%	50µM*
CN(C)c1cc[n+](CC(=O)Nc2ccc(OC(F)F)cc2)cc1	-3%	?	50µM*	3%	-5%	·
CCOc1ccc(CCNC(=O)c2cccc(-n3c(C)nc4cccnc43)c2C)cc1	·	0%	-1%	-3%	44%	3%[59 µM]
O=C(NNC(=O)c1ccco1)c1ccccc1	25%	-8%	-2%	-1%	47%	0%[59 µM]
CCOC(=O)c1ccc(NC(=O)COc2ccc(CNCCO)cc2OCC)cc1	16%	-17%	-4%	3%	18%	12%[12.7 µM]
O=C(CSc1nc(=O)n(CCN2CCOCC2)c2c1CCC2)Nc1ccc(F)cc1F	·	-13%	-3%	-3%	63%	2%[59 µM]
O=C(O)COc1ccc(Br)cc1/C=N/O	4%	-32%	?	·	24%	56µM*
O=C(COc1ccccc1Br)N1CCN(C(=O)c2cccs2)CC1	·	-8%	0%	-2%[56.1 µM]	15%	-4%[2.33 µM]
O=[N+]([O-])c1ccc(N/N=C/c2ccc[nH]2)cc1	?	56µM*	45µM*	-8%	?	11µM*
CC(=O)OCCNC(=O)c1cccnc1	11%	-1%	10%	0%	16%	-21%
CCOCCc1nn2c(=O)cc(COC(=O)COc3ccc(C)c(C)c3)nc2s1	·	-5%	-6%	5%	44%	2%[59 µM]
Cc1ccc(C(=O)NNC(=O)C(C)Sc2nc(N)cc(N)n2)cc1 (centres undefined)	1%	2%	-2%	0%	36%	-36%[59 µM]
